Source: PubChem
This excerpt belongs to a sample that is enriched for hits.
HT1080 IDH1KD tx – qHTS for induction of synthetic lethality in tumor cells producing 2HG: qHTS for the HT-1080-IDH1KD cell line; HT-1080 IDH1 knockdown viability, ATP luminescence, 48 h; Potency, µM (series often up to 46.1 µM), for inactives: at the top dose activity, negative = toxicity, usual class: cytotoxic; 360,000 tested, 2% active; AID 686971, 2013;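 further: potency means the concentration at half of the fitted maximal effect; 0% = DMSO wells and -100% = cell-free medium wells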
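Knockdown cells (IDH1KD HT-1080) received compounds 2 h after plating at 750 cells/well and were kept 48 h at 37 °C in 5% FBS RPMI. A CellTiter-Glo luminescence read gave % activity for curve fitting.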
TDP1 cell noCPT – qHTS for Inhibitors of human tyrosyl-DNA phosphodiesterase 1 (TDP1): qHTS in cells in absence of CPT. DT40 Tdp1-/- hTDP1 cells, no CPT, ATP luminescence, 48 h. Potency, µM (titrated, usually from 46.2 µM), inactives show at the highest dose activity change, negative = growth inhibition, actives largely listed as inhibitors. 420,000 tested, 15% active; further: potency means the concentration at half of the fitted maximal effect; nearly all actives have a fitted effect of over 55% in size
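Cells were dispensed at 400 per well, compounds added by pin tool, plates incubated ≥48 hr at 37 °C, then CellTiter-Glo added for 30 min at room temperature before luminescence reading. Line: DT40 Tdp1-/- complemented with hTDP1; camptothecin omitted.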
DT40 TDP1 CPT – qHTS for Inhibitors of human tyrosyl-DNA phosphodiesterase 1 (TDP1): qHTS in cells in presence of CPT. chicken DT40 Tdp1-/-;hTDP1 cells + 20 nM CPT, ATP luminescence, 48 h. Potency, µM (series often up to 46.2 µM), inactives show top-dose activity change, negative = growth inhibition, usual class: inhibitors. 420,000 tested, 12% active; further: potency means the concentration at half of the fitted maximal effect; nearly all actives have a fitted effect of over 55% in size
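Chicken DT40 Tdp1-/- cells complemented with human TDP1, 400 cells/well, exposed to compounds plus 20 nM camptothecin for at least 48 h at 37 C; viability read as ATP content by CellTiter-Glo luminescence.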
ALOX12 inh – Primary qHTS assay for inhibitors of human arachidonate 12S-lipoxygenase (ALOX12): Round 2 | purified 12hLO, xylenol orange hydroperoxide absorbance | Polyunsaturated fatty acid lipoxygenase ALOX12 (Homo sapiens), P18054 | AID 1671190, 2021 | Potency, µM (highest dose often 108 µM), for the others: top-dose activity change, negative = inhibition, most hits filed as inhibitors | 580,000 tested, 1.1% active; further: potency means the concentration at half of the fitted maximal effect
Target sequence (P18054 whole entry, looked up): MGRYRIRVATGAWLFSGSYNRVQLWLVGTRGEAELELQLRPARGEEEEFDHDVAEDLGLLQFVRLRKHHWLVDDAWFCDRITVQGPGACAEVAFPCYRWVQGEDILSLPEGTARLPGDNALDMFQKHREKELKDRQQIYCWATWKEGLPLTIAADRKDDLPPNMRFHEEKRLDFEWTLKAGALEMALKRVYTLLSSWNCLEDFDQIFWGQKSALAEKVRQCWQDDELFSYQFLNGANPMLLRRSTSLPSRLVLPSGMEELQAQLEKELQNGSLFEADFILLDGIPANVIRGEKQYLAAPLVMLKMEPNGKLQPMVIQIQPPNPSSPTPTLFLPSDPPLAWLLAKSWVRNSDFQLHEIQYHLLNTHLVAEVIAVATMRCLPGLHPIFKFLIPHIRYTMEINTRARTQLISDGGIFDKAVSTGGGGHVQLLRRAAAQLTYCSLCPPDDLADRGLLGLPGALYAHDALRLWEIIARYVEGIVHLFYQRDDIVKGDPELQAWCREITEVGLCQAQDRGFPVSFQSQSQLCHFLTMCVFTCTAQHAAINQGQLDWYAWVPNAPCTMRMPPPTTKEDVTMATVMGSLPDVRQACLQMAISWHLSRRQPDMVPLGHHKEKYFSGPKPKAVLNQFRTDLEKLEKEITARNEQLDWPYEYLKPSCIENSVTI
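Purified human 12hLO (150 nM final) in 25 mM Hepes, 0.01% Triton X-100, pH 7.0 was preincubated 15 min at room temperature with compound. Then 40 uM arachidonic acid was added, 30 min. Hydroperoxide was read by Fe-XO absorbance ratio 573/405 nm.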
IL-1B inflam inh – qHTS for Inhibitors of Inflammasome Signaling: IL-1-beta AlphaLISA Primary Screen; THP-1 LPS/ATP IL-1B secretion, AlphaLISA, 16 h; stronger effect = lower value; 360,000 tested, 4.7% active; AID 743279, 2014; activity change, % at 57.5 µM; in the data active means activity change below about -50%; inconclusive means mostly about -30% to -49%
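THP-1 cells pretreated 1 hr with compounds (up to 57.5 uM final), then stimulated with LPS (250 ng/mL final) plus ATP (1.25 mM final); secreted IL-1B measured by AlphaLISA after 16 hr, decreased signal indicating inhibition.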
HT1080-NT tox – qHTS for induction of synthetic lethality in tumor cells producing 2HG: qHTS for the HT-1080-NT fibrosarcoma cell line; HT-1080-NT fibrosarcoma viability, CellTiter-Glo ATP luminescence, 48 h; 360,000 tested, 1.6% active; Potency, µM (top dose mostly 46.1 µM), for inactives: top-dose activity, negative = less viability, most hits filed as cytotoxic;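 further: NT is the 2HG producing partner of a matched IDH1 knockdown line; potency means the concentration at half of the fitted maximal effect; 0% = DMSO-treated cells and -100% = media-only wells without cells; nearly all actives have a fitted effect of over 55% in size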
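Fibrosarcoma NT cells, 750 per well in 5% FBS RPMI, were exposed to compound for 48 hours. Viability: CellTiter-Glo luminescence.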
Starred values were filed as active, the others as inactive; i = inactive; ? = inconclusive; . = not tested or not shown; [ ] = dose if it differs, or a comment. Unless noted, the call rests on the fitted dose curve; in most records, active means well fitted curve in the direction sought with a large enough effect; inconclusive means small, poorly fitted or top-dose-only effect, or another doubt; inactive means no such curve, though single readings can be large; an effect the other way counts as inactive or inconclusive. Unless noted, on the % scale 0 is the no-effect control and ±100 the full control effect.

SMILES	HT1080 IDH1KD tx	TDP1 cell noCPT	DT40 TDP1 CPT	ALOX12 inh	IL-1B inflam inh	HT1080-NT tox
N#C/C(=C\c1ccc[nH]1)C(=O)NC1CC1	?	-9.3%	2.2%	7.9%	-5.1	0.0%
CCCCCCCCC(=O)N/N=C/c1cccc(Br)c1	14.7%	1.6%	1.3%	1.9%[57.4 µM]	-59.9*	2.3%
Fc1ccc(NCc2nc3ccccc3n2CCOc2ccccc2Cl)cc1	.	?	?	4.8%	.	.
CC(C)CNC(=O)C1(CCO)CCN(c2ncccn2)C1 (configuration not stated)	.	.	.	1.9%	.	.
CC(=O)c1ccc(N2CCN(C(=O)C(=O)c3cn(CC(=O)N4CCCCCC4)c4ccccc34)CC2)cc1	-0.7%	13µM*	23.1µM*	0.0%	i	2.8%
Cc1c(C(=O)Nc2ccc(C(=O)Nc3ccccc3)cc2)cccc1[N+](=O)[O-]	-5.1%	-10.9%	-21.7%	-7.2%	-14.3	0.0%
CCCCn1nnnc1C(C1CC1)N1CCN(C/C=C/c2ccccc2)CC1 (configuration not stated)	-19.3%	16.4µM*	?	?	-19.7	-9.9%
O=C1c2ccc3c4c(ccc(c24)C(=O)N1CCCCO)C(=O)N(CCCCO)C3=O	11.6µM*	2.59µM*	2.06µM*	-3.7%	-71.8*	23.1µM*
C/C(=N/NC(=O)CNC(=O)c1ccc2c(c1)OCO2)c1ccc2c(c1)CCCC2	?	-19.1%	8.2%	0.3%	-50.2*	-5.1%
COc1ccc([N+](=O)[O-])cc1N(CC(O)CN(CC(C)C)CC(C)C)S(=O)(=O)c1ccccc1 (configuration not stated)	?	20.6µM*	?	11.1%	?	?
O=C(NCc1cc(C(F)(F)F)ccc1Cl)c1cccc2c1C(=O)c1ccc(N3CCCCC3)cc1S2(=O)=O	0.2%	?	?	?	58.6	-18.9%
COc1ccc(OC)c(NC(=O)CN2C(=O)C(c3ccccc3)=NC23CCCC3)c1	.	.	.	4.3%	.	.
COC(=O)[C@@]1(Cc2ccc(F)cc2)[C@H]2c3cc(C(=O)N4CCCC4)n(Cc4ccc(S(C)(=O)=O)cc4)c3C[C@H]2CN1C(=O)c1ccccc1	?	18.4µM*	?	-12.8%	-21.5	-27.7%
Cc1c(C)n(CCc2ccccc2)c2ncnc(NCCCN(C)C)c12	?	?	?	1.9%	-71.7*	?
O=C(CSc1nc2cc(Cl)ccc2c(=O)n1Cc1ccco1)Nc1ccc(S(=O)(=O)N2CCOCC2)cc1	1.1%	-20.3%	-23.9%	-15.8%	-5.2	-0.1%
CNC(=O)c1cc(S(=O)(=O)N2CCc3c(nc[nH]c3=O)C2)cs1	.	.	.	9.9%	.	.
O=C(CCc1ncc(-c2ccccc2F)o1)Nc1ccc2ccccc2n1	.	.	.	-0.6%	.	.
Cc1cscc(C)c1=S	6.7%	3.1%	6.3%	17.8µM*	7.2	13.5%
O=C(Cc1cccc2ccccc12)Nc1nc2ccccc2[nH]1	12.6µM*	-25.3%	?	12.0%	55.5	12.6µM*
Cc1c(Cl)cccc1NS(=O)(=O)c1ccc2c(c1)C1C=CCC1C(c1ccc(C(=O)O)cc1)N2 (configuration not stated)	-15.7%	-0.2%	-6.5%	.	-21.4	-2.3%
O=C(NC1CCCC1)c1ccc2c(c1)N(Cc1ccccc1)C(=O)c1ccccc1S2	.	?	?	-28.9%	.	.
Cc1ccccc1CN1C(=O)c2ccccc2Sc2ccc(C(=O)NCc3cccs3)cc21	.	23.1µM*	23.1µM*	-24.1%	.	.
Cc1cccc(CNc2ncnc3ccc(-c4ccoc4)cc23)c1	.	13µM*	20.6µM*	?	.	.
C#CCOCCOCCOCCNc1nc(N2CCN(C(=O)CCCCCCCCCCNC(=O)[C@H](CO)n3cc(CCCSC)nn3)CC2)nc(N2CCN(C(=O)CCCCCCCCCCNC(=O)[C@H](CCCN=C(N)N)n3cc(C[C@@H](C)CC)nn3)CC2)n1	?	23.1µM*	?	.	-102.7*	?
CCCNC(=O)NC(=O)CSc1cc(C)c2cccc(C)c2n1	.	.	.	-14.4%	.	.
SMILES	HT1080 IDH1KD tx	TDP1 cell noCPT	DT40 TDP1 CPT	ALOX12 inh	IL-1B inflam inh	HT1080-NT tox
COc1cccc2cc(C(=O)N(C)CCOc3ccccc3C)c(=O)oc12	.	.	.	46.6%	.	.
Cc1nc2ccc(NS(=O)(=O)c3c(F)cc(F)cc3Br)cc2s1	-20.9%	6.51µM*	?	-19.5%	27.3	0.2%
O=C(O)CSCc1cnn(-c2ccccc2)c1-n1cccc1	-3.4%	-0.5%	-2.8%	?	8.3	-1.4%
Cc1ccc(NC(=O)c2cnn(-c3ccccc3)c2C)c(C)c1	5.7%	?	?	-4.0%	-66.7*	13.6%
O=C(O)c1ccc(/C=C/C(=O)c2ccc(Br)cc2)cc1	.	.	.	2.6%	.	.
COc1ccc(-c2cc(N3CCCN(C(=O)C4(c5ccc(OC)cc5)CC4)CC3)n[nH]2)cc1	.	.	.	22.0%	.	.
O=C(NCc1ccco1)C1CCN(C(=O)c2cc3sccc3n2Cc2ccc(F)cc2)CC1	?	?	?	7.3%	?	?
COc1cccc(CNC(=O)C2CCN(S(=O)(=O)c3ccc4c(c3)C(C)(C)C(=O)N4C)CC2)c1	.	.	.	11.1%	.	.
COc1ccccc1OCc1ccc(C(=O)Nc2ccncc2)o1	?	20.6µM*	?	15.5%	-19.1	-8.7%
CCCCN(CCO)CCCC	2.4%	-0.2%	13.5%	5.1%	14.5	23.7%
Cn1c(C(=O)NCc2ccncc2)nc2ccccc2c1=O	.	.	.	7.5%	.	.
COCCOC(=O)C(C#N)c1nc2ccccc2nc1N1CCCC1 (configuration not stated)	5.4%	-12.2%	-3.3%	7.7%	-16.4	3.6%
Cc1ccc(C2NC(c3ccc4c(c3)OCO4)=CC(c3cc(Br)ccc3O)N2)cc1 (configuration not stated)	.	4.47µM*	7.94µM*	.	.	.
COc1ccc(C(=O)/C=C2/C(=O)Nc3ccccc32)cc1	?	4.11µM*	9.2µM*	-27.1%	?	?
